According to the supplement of paper PMC7411054:
Where a name gives a salt, the structure may show the parent alone.

system: WPMY1-GM130-SQSTM1; experiment: phenotypically active (imaging signature differs from DMSO and reproducible) at any of 0.3-9 uM (binary (1 = active, 0 = inactive)); higher = active; details: treatment time: 24 h
In short: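 Two criteria together defined phenotypic activity: deviation and reproducibility. Deviation meant ≥3 of 4 wells beyond the 95th percentile of Euclidean distances in solvent control wells, and reproducibility meant a median replicate Pearson correlation above the 95th percentile of non-replicates. Wells had been treated for 24 h at 0.3, 1, 3 or 9 µM in fifteen gene-edited A549, HepG2 and WPMY1 reporter lines before live imaging.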

Phenotypically active, active:
CC/C(=C(\CC)c1ccc(O)c(CN(CC)CC)c1)c1ccc(O)c(CN(CC)CC)c1 1, CNCCC(Oc1ccc(C(F)(F)F)cc1)c1ccccc1 (centres undefined) [fluoxetine] 1, Cn1cc(C2=C(c3ccc(Cl)cc3Cl)C(=O)NC2=O)c2ccccc21 1, CC(C)COCC(CN(Cc1ccccc1)c1ccccc1)N1CCCC1 (centres undefined) [bepridil] 1, COc1ccc(CCNCc2ccc(OCc3ccc(Cl)nc3)c(OC)c2)cc1OC [SBE 13 hydrochloride] 1, Cc1noc(C)c1Cn1cc(C#N)c2cc(Oc3ccc(NC(=O)[C@@H]4CCCN4)cc3)ccc21 1, CCCS(=O)(=O)Nc1ccc(F)c(C(=O)c2c[nH]c3ncc(Cl)cc23)c1F 1, COc1c(C=O)c(O)cc2c1C(=O)c1ccccc1C2=O [Damnacanthal] 1, COc1ccc(CNC(=O)Nc2ncc([N+](=O)[O-])s2)cc1 1, CC(C)OC(=O)c1cc2c(OCC(O)CNC(C)(C)C)cccc2[nH]1 (centres undefined) 1, COc1ccccc1OCCNCC(O)COc1cccc2[nH]c3ccccc3c12 (centres undefined) [Carvedilol] 1, O=S(=O)(c1cccc2cnccc12)N1CCCNCC1 [fasudil] 1, Clc1ccccc1C(c1ccccc1)(c1ccccc1)n1ccnc1 [Clotrimazole] 1, CSc1ccc2c(c1)N(CCC1CCCCN1C)c1ccccc1S2 (centres undefined) [thioridazine] 1, CCCNCC(O)COc1ccccc1C(=O)CCc1ccccc1 (centres undefined) [propafenone] 1, O=C(O)[C@@H]1[C@H]2C[C@H]3c4[nH]c5ccccc5c4CCN3C[C@@H]2CC[C@@H]1O [Yohimbinic acid monohydrate] 1, COc1cc(N2CCC(N)CC2)ccc1Nc1ncc(Cl)c(-c2c[nH]c3ccccc23)n1 1, Cc1noc(C)c1-c1ccc2c(c1)nc(CCc1ccc(OCCCN(C)C)cc1)n2CCN1CCOCC1 1, Cc1cc(Nc2ccc(NC(=O)c3ccc(Nc4ccnc5ccccc45)cc3)cc2)nc(N)n1 1, Cc1ccc(NC2=CC(=O)c3sc(C)nc3C2=O)cc1 [Ryuvidine] 1, C[C@]1(O)C[C@@H](c2nc(-c3ccc4ccc(-c5ccccc5)nc4c3)c3c(N)nccn32)C1 [linsitinib] 1, O=C(O)C[C@H](O)C[C@H](O)/C=C/c1c(C2CC2)nc2ccccc2c1-c1ccc(F)cc1 [Pitavastatin calcium] 1, NC(=O)c1cccc(-c2cc(Nc3ccc(OC(F)(F)F)cc3)ncn2)c1 1, CN1[C@@H]2CC[C@H]1C[C@@H](OC(c1ccccc1)c1ccccc1)C2 [benztropine] 1, NS(=O)(=O)c1nn2cc(-c3ccccc3)nc2s1 1

Phenotypically active, inactive:
COc1cc(OC)c2cc(-c3ccncc3)cnc2c1 [DMPQ dihydrochloride] 0, O=C(NOCC1CC1)c1ccc(F)c(F)c1Nc1ccc(I)cc1Cl 0, Cn1cc(CCn2cnc(-c3cnn(C)c3)c2-c2ccc(C#N)cc2)cn1 0, O=C(O)Cc1cccc(OCCCN(Cc2cccc(C(F)(F)F)c2Cl)CC(c2ccccc2)c2ccccc2)c1 [GW 3965 hydrochloride] 0, N#C/C(=C(/N)Sc1ccc(N)cc1)c1ccccc1C(F)(F)F 0, CCOP(=O)(OCC)C(=Cc1cc(C(C)(C)C)c(O)c(C(C)(C)C)c1)P(=O)(OCC)OCC 0, O=C([C@H](Cc1cccc(C(F)(F)F)c1)NS(=O)(=O)c1cc(F)c2c(c1)CCNC2)N1CCCC1 [(S)-PFI 2 hydrochloride] 0, CC(C)(C)c1ccc2cc(C#N)c(C#N)cc2c1 0, C[C@H]1Oc2cc(cnc2N)-c2c(nn(C)c2C#N)CN(C)C(=O)c2ccc(F)cc21 0, CCCCOc1cc(C(=O)NCCN(CC)CC)c2ccccc2n1 [cinchocaine] 0, COc1cc2ncnc(Nc3ccc(Cl)cc3F)c2cc1OC 0, Cc1ccc(NC(=O)c2cccc(N(C)C)c2)cc1NC(=O)c1ccc(O)cc1 0, COc1cc2c(cc1OCCCN1CCCC1)N=C(N)C21CCC1 0, CC#CC(=O)N1CCC[C@H]1c1nc(-c2ccc(C(=O)Nc3ccccn3)cc2)c2c(N)nccn12 [acalabrutinib] 0
